High-throughput results: PubChem, NMMLSC
Anthrax LF inh2: inhibitors of Bacillus anthracis lethal factor protease. AID 588501. multiplex microsphere protease cleavage assay, LF. inhibition, % at 10 µM. 360,000 tested, 0.12% active. P15917
BoNT-A LC inh2: blocks Botulinum neurotoxin A light chain protease. inhibition, % at 10 µM. multiplex microsphere protease substrate cleavage, flow cytometry. 360,000 tested, 0.17% active
Bead autofluor: compound fluorescence in toxin protease inhibitor counterscreen; compound autofluorescence counterscreen, microsphere flow cytometry; active compounds read high; fluorescence intensity (concentration not given with the values); 360,000 tested, 3.1% active; in the data active means fluorescence intensity above about 16000; inconclusive means no clear call, values can overlap the other calls
BoNT F protease: inhibitors of Botulinum neurotoxin F light chain protease. 360,000 tested, 0.22% active. AID 588497. Multiplex microsphere protease cleavage assay, flow cytometry. inhibition, % at 10 µM; in the data active means inhibition above about 35%, passing the limit was not always enough; inconclusive means no clear call, values can overlap the other calls
Of the large screens only hits and unclear results are named; the others gave an inactive call. A selection: hits, their analogues and other compounds. The true share with any hit is near 3.5%. Unless noted, no stated cut-off is given here; in the data, active means inhibition above about 30%; inconclusive means no clear call, values can overlap the other calls; inactive means below that.

O=C(Nc1ccc(F)cc1)C1CCN(c2nnnn2-c2ccccc2)CC1	BoNT-A LC inh2 inconclusive, Bead autofluor 19751
O=C(CSc1nnc(Cc2ccccc2)n1-c1ccccc1)NNC(=O)Cc1ccccc1	Bead autofluor 21981
Cc1cc2cc(CN(CCCN3CCOCC3)C(=O)NC3CCCCC3)c(=O)[nH]c2cc1C	Bead autofluor 23619
Cc1ccc(S(=O)(=O)N2CCN(C(=O)C3CCCO3)CC2)cc1C (centres undefined)	none
O=C1CC(c2ccccc2Cl)C2=C(COC2=O)N1 (centres undefined)	Bead autofluor 23482
C[C@H](CO)N1C[C@H](C)[C@@H](CN(C)S(=O)(=O)c2ccc(-n3cccn3)cc2)OCc2cnnn2CCCC1=O	none
CCOC(=O)C1CCN(C(=O)c2cn(CCOC)c(=O)c3c2c2ccccc2n3C)CC1	Bead autofluor 23452
Cc1cc2c(cc1C)N(C(=O)CSC1=NCCS1)C(C)(C)c1ssc(=S)c1-2	Bead autofluor 21080
O=C(O)c1ccccc1Nc1ccccc1C(=O)O	BoNT-A LC inh2 inconclusive, Bead autofluor 17128
O=C(c1ccco1)N1CCN(c2nc(C(F)(F)F)nc3c2nnn3Cc2ccccc2)CC1	Bead autofluor 24937
CCCn1c(=O)c(F)cn(Cc2ccc(OC)c([N+](=O)[O-])c2)c1=O	Bead autofluor 21734
CCOc1cc(C2c3c(n[nH]c3C)C(=O)N2c2ccc(C)cc2)ccc1O (centres undefined)	Bead autofluor 23172
COc1cc(C(=O)COC(=O)c2ccncc2)cc(OC)c1OC	none
O=C(O)c1ccccc1S(=O)CCO (centres undefined)	Bead autofluor 22978
COc1ccc2c(c1)/C(=C/c1cnc[nH]1)C(=O)N2	none
Cn1nnnc1SCc1ccc(C(=O)Nc2nccs2)cc1	Bead autofluor 24214
Nc1cccc(Oc2c(F)c(F)c(Oc3cccc(N)c3)c(F)c2F)c1	Anthrax LF inh2 inconclusive, BoNT F protease 38
O=c1c(CN2CCN(Cc3ccccc3)CC2)coc2ccc(Cl)cc12	Bead autofluor 19830
CC(C)(C)S(=O)(=O)c1cnc2c(-c3ccc(Cl)cc3)cnn2c1N	none
COc1ccc(N(C)C(=O)Cc2c(C(=O)O)[nH]c3ccccc23)cc1	none
C=CC1=CCN(S(=O)(=O)C(C)(C)C)[C@H]1CCO	none
COc1ccc(C(O)c2nc(/C=C/c3ccc(C(F)(F)F)cc3)cs2)cc1 (centres undefined)	none
COc1ccccc1N1CCN(C(c2cc3ccc(C)cc3[nH]c2=O)c2nnnn2C2CCCC2)CC1 (centres undefined)	none
CC(=O)c1sc2nc(-c3cccs3)cc(C(F)(F)F)c2c1N	none
CCc1ccc(-c2cn(-c3nc(C)cc(C)n3)c(=N)o2)cc1	Bead autofluor 23477
CCC(=O)Nc1sc2c(c1C#N)CCCCC2	none
COCCCn1c(Cc2ccccc2)nnc1SCC(=O)N1CCCCC1	Bead autofluor 22748
O=C(NCCN1CCN(C(=O)c2cccs2)CC1)c1cccs1	Bead autofluor 22034
Cc1ccccc1-c1noc(-c2ccc(O)cc2)n1	none
CC(C)(C)c1cc(=O)[nH]c(SCc2ccccc2Cl)n1	none
O=C1CCCC(O)=C1N=Nc1c(Cl)cc(C(F)(F)F)cc1Cl	Anthrax LF inh2 83, BoNT F protease inconclusive
Cn1c(C(O)c2ccccc2F)nc(Cl)c1Cl (centres undefined)	Bead autofluor 22133
CSc1ccc(NC(=O)C2(C)CCN2C(=O)Cc2ccc(C(C)(C)C)cc2)cc1 (centres undefined)	none
O=C1CC(c2ccco2)CC(O)=C1C=Nc1cc(Cl)ccc1O (centres undefined)	none
COC(=O)c1ccc2c(c1)NC(=O)C(N1CCCC1)S2 (centres undefined)	Bead autofluor 19419
O=C(NCc1ccccc1)OC1CC2CC1[C@H]1CCCCN1C2=O (some centres undefined)	none
Cc1c(NC(=O)C(C)OC(=O)C(NC(=O)c2ccco2)C(C)C)c(=O)n(-c2ccccc2)n1C (centres undefined)	BoNT-A LC inh2 inconclusive, Bead autofluor 22112
S=C(NCCC1=CCCCC1)Nc1ccc(Cl)cc1	none
CCSc1ccc([C@@H]2[C@H]3C(=O)N(CC)C(=O)[C@H]3[C@]3(C(=O)OC)CCCCN23)cc1	Bead autofluor 21568
Nc1cccc(Oc2ccc([N+](=O)[O-])cc2)c1	none
CC1=C(C(=O)N(C(C)C)C(C)C)CC(CC(=O)NCc2cccs2)C(=O)N1CCCN1CCCC1=O (centres undefined)	none
COCCCNC(=O)CCc1nc2cccnc2n1Cc1ccccc1	Bead autofluor 23819
COc1ccccc1-c1cnc(C(O)c2cc(C)ccc2C)[nH]1 (centres undefined)	none
COc1ccc(-c2cccc(NC(=O)c3ccc4c(c3)OCO4)c2)nn1	Bead autofluor inconclusive
CC(=O)Nc1nc(COc2ccc3ccccc3c2)cs1	Bead autofluor 23460
O=c1ccnc(SCc2ccccc2Cl)[nH]1	Bead autofluor 16496
COCc1cc(=O)[nH]c(/N=C(\N)Nc2ccc(C)cc2)n1	BoNT-A LC inh2 inconclusive, Bead autofluor 21003
O=C(Nc1ccc(Cl)cc1)N1CCN(c2ccc3nnc(-c4ccc(F)cc4)n3n2)CC1	Bead autofluor 17296
Cc1cc(C)n2nc(C(=O)NCc3ccccc3)cc2n1	none
CCOC(=O)/C(C#N)=C/C=C1\C=Cc2ccccc2N1CC	Anthrax LF inh2 45.8, Bead autofluor 119384, BoNT F protease 178.5
CCN(CC)CCn1c(NCc2nc3ccccc3n2Cc2ccccc2)nc2ccccc21	none
CCOC(=O)C1(C)CCCCCN1C(=O)c1ccc(OC)cc1 (centres undefined)	none
NC(Cc1ccc(Cl)cc1)c1csc(Nc2ccc(-c3ccccc3)nn2)n1 (centres undefined)	none
CC(C)CCNC(=O)C(c1ccco1)N(Cc1ccc(F)cc1)C(=O)c1snc(C(N)=O)c1N (centres undefined)	Bead autofluor 19358
Cc1ccccc1-c1nc2sc(C)c(C)c2c(=O)o1	BoNT F protease inconclusive
COc1ccc(CCN2CC(C(=O)Nc3nccs3)CC2=O)cc1OC (centres undefined)	none
O=c1oc2c(O)cccc2cc1-c1nc2ccccc2[nH]1	BoNT F protease inconclusive
CCOC(=O)C(=N/O)/C(C)=N/NC(C)=O	BoNT F protease 46
COc1cc(-c2noc(-c3cccs3)n2)cc(OC)c1OC	BoNT-A LC inh2 inconclusive, Bead autofluor 20254
C=C1C(=O)c2sccc2C(c2ccc(OC)c(OC)c2)C1COC(C)=O (centres undefined)	none
CCC(C)(C)n1nnnc1C(c1cc2ccc(OC)cc2[nH]c1=O)N1CCN(C2CCCCC2)CC1 (centres undefined)	BoNT-A LC inh2 inconclusive, Bead autofluor 21897
Cc1ccc(Cc2c(C(C)(C)C)nc3cc(C)c(Br)c(C)n23)cc1	none
Cc1c(C(=O)NCc2ccccn2)oc2ccc(Br)cc12	none
COc1ccc(OC)c(NC(=O)c2ccccc2SC)c1	Bead autofluor 16141
O=C(NCc1cccnc1)C1CCN(S(=O)(=O)c2cccnc2)CC1	none
CCc1nc2c(OCc3ccc(Cl)cc3)cccn2c1N(C=O)Cc1ccc(OC)cc1	none
CCOC(CCNC(=O)c1cn(C)c(=O)c2c1c1ccccc1n2C)OCC	Anthrax LF inh2 69, BoNT F protease 89
CCN(CC(=O)Nc1c(F)cccc1F)C(=O)c1ccc(OC)c(S(=O)(=O)NC2CCCC2)c1	none
NC(=O)CSc1nnc([C@@H](N)Cc2c[nH]c3ccccc23)o1	none
